Screens (PubChem)
PREPL inh: PREPL enzyme inhibitors, primary screen, biochemical, fluorescence polarization. recombinant PREPL, fluorescence polarization activity-based probe. inhibition, % at 5.96 µM. 320,000 compounds, 0.68% hits. AID 2751, 2010; in the data active = inhibition above about 43%
Target sequence (Q4J6C6 whole entry, looked up): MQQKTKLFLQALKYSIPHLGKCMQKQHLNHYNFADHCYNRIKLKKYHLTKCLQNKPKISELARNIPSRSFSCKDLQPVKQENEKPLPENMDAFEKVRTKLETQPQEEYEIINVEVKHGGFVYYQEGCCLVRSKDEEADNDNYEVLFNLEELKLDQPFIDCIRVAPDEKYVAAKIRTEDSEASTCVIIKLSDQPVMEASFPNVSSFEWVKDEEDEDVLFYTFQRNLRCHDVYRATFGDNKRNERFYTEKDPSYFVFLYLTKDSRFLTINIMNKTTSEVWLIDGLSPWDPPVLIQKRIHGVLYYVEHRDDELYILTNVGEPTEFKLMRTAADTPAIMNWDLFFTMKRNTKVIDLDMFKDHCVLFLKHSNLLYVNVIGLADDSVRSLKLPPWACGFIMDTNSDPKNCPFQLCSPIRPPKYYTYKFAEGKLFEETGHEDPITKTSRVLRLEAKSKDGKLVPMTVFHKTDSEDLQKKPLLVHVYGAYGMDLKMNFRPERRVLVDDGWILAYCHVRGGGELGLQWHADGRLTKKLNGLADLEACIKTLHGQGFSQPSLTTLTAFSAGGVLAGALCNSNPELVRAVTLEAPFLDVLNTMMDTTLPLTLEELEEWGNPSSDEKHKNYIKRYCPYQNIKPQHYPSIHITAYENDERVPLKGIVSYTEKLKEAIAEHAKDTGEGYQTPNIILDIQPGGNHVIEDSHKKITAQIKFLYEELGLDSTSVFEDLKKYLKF
MEKK2mut PB1 HTS: MEK5 binding signal on mutant MEKK2 PB1, primary screen, biochemical, multiplex bead flow cytometry, Alexa488-MEK5; AID 1530, 2009; percent response, % at 10 µM; 290,000 compounds, 0.35% hits; Alexa488-MEK5 binding to MEKK2 mutant; in the data active = percent response above about 24%, passing the limit was not always enough
MEKK2wt PB1 HTS: modulators of MEK5 binding to wildtype MEKK2, primary screen, biochemical, multiplex bead flow cytometry, Alexa488-MEK5. Mitogen-activated protein kinase kinase kinase 2 (Homo sapiens), Q9Y2U5. Alexa488-MEK5 binding to MEKK2 WT; actives lie on both sides. binding response (% of control), % at 10 µM. 290,000 compounds, 1.1% hits; in the data active = binding response below about 67% or above about 130%
ATG4B inhibitor: ATG4B protease inhibitors, primary screen, biochemical, fluorescence, uHTS; Cysteine protease ATG4B (Homo sapiens), Q9Y4P1; ATG4B cleavage of LC3-PLA2, NBD-HPC fluorescence, 1 h; inhibition, % at 8.33 µM; 340,000 compounds, 0.51% hits; AID 504462, 2011; in the data active = inhibition above about 40%
UBC13 inh: UBC13 polyubiquitin chain formation inhibitors, primary screen, biochemical, TR-FRET, uHTS; Ubiquitin-conjugating enzyme E2 N (Homo sapiens), P61088; inhibition, % at 20 µM; 330,000 compounds, 0.47% hits; AID 485273, 2010; in the data active = inhibition above about 45%, passing the limit was not always enough
MEKK3 PB1 HTS: modulators of MEKK3-MEK5 PB1 binding, primary screen, biochemical, wildtype MEKK3, multiplex bead flow cytometry, Alexa488-MEK5. AID 1529, 2009. 290,000 compounds, 1.4% hits. bead-based flow cytometry, Alexa488-MEK5 binding to MEKK3; actives lie on both sides; 0 = blocked by unlabeled MEK5, 100 = vehicle. binding response (% of control), % at 10 µM. Mitogen-activated protein kinase kinase kinase 3 (Homo sapiens), Q99759;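 active = binding response more than 3 SD above or below the average of its plate-row segment, actives on both sides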;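 also: Alexa488 bead fluorescence after subtracting the streptavidin-only scavenger bead signal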
MEKK2wt confirm: modulators of MEK5 binding to wildtype MEKK2, confirmation, biochemical, single concentration, multiplex bead flow cytometry. 5,900 compounds, 2.4% hits. binding response (% of control), % at 10 µM. shares compounds with MEKK3 PB1 HTS. AID 1892, 2009. Alexa488-MEK5 binding to MEKK2 WT; actives lie on both sides; in the data active = binding response below about 16% or above about 210%; inactive = in between
MEKK2mut-MEK5: mutant MEKK2 PB1-MEK5 binding signal retest – biochemical, single concentration, multiplex bead flow cytometry, confirmation. 5,900 compounds, 2% hits. AID 1893, 2009. percent response, % at 10 µM. shares compounds with MEKK3 PB1 HTS. Alexa488-MEK5 binding to MEKK2 mutant; in the data active = percent response mostly above about 71%, no sharp cut-off; inactive = mostly below about 38%;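 also: higher means compound restores mutant binding toward wildtype level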
MEKK3 confirm: MEKK3 wild-type PB1 binding to MEK5, inhibitors, confirmation, biochemical, bead multiplex flow cytometry, single concentration, wildtype; shares compounds with MEKK3 PB1 HTS; Alexa488-MEK5 binding to MEKK3; hits give low values; binding response (% of control), % at 10 µM; AID 1894, 2009; 5,900 compounds, 1.8% hits;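 active = binding response below 72% of control, or above a set upper limit, though filed actives all read lower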;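 also: lower values mean stronger disruption of MEK5 binding to MEKK3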
A number is an active result; 0 = inactive; - = no result given; [ ] = remark or other dose. Compounds with a hit are over-represented: about 3.1% of the library has one in this group of screens.

SMILES	PREPL inh	MEKK2mut PB1 HTS	MEKK2wt PB1 HTS	ATG4B inhibitor	UBC13 inh	MEKK3 PB1 HTS	MEKK2wt confirm	MEKK2mut-MEK5	MEKK3 confirm
CCOC(=O)CSc1nc2ccccc2c(=O)n1CC	0	0	0	0	0	0	-	-	-
CC(C)=CCC/C(C)=C/CC/C(C)=N/O	0	0	0	0	0	0	-	-	-
COc1ccc(-c2csc(NC(=O)COC(=O)c3ccco3)n2)cc1	0	0	0	0	0	138	0	0	0
FC(F)(F)c1cc(N2CCNCC2)c2ccccc2n1	0	0	0	0	0	0	-	-	-
Cc1ccc(NC2=C(C(=O)c3ccccc3)N(C)S(=O)(=O)c3ccccc32)cc1	0	0	0	0	0	0	-	-	-
Cc1nc2ccccc2n1S(=O)(=O)N(C)C	0	0	0	0	0	141	0	0	0
CCC(=O)OC1(C)C(=O)C2=COC(c3ccc(OC)cc3)=CC2=C(Br)C1=O (stereo unspecified)	0	0	0	0	0	0	-	-	-
COc1ccc(N2CCN(C(=O)Cn3ncc4c([nH]c5ccccc54)c3=O)CC2)cc1	0	0	0	0	0	0	-	-	-
N#C/C(=C(/O)COC(=O)c1ccc(C#N)cc1)c1nc2ccccc2s1	0	0	-1.0[inhibitor]	0	0	0	0	0	0
O=C(c1ccc(COc2ccc(Cl)cc2)cc1)N1CCCCC1	0	0	0	0	0	0	-	-	-
CC(=O)NCCNC(=O)c1oc2ccccc2c1CSc1ncn[nH]1	0	0	0	0	0	75[inhibitor]	0	0	0
Cc1cc(C)c2c(CN3CCOCC3)cc(=O)oc2c1	0	0	0	0	0	0	-	-	-
CC1(O)CC2CC1C(C(=O)O)C2C(=O)O (stereo unspecified)	-	-	-	0	-	-	-	-	-
COC(=O)Nc1nn(Cc2ccccc2F)cc1Br	0	0	0	0	0	74[inhibitor]	0	0	0
O=[N+]([O-])c1ccc(/C=C/C2=NN(c3ccccc3)C(c3ccco3)C2)o1 (stereo unspecified)	-	0	-	0	-	15[inhibitor]	0	0	20
c1ccc(CSc2nnc(-c3ccco3)o2)cc1	0	0	0	0	0	0	-	-	-
Fc1ccc(COc2ccc3ccccc3c2CNc2nn[nH]n2)cc1	0	0	0	0	0	0	-	-	-
Cc1csc2nc(NC(=O)c3ccccc3)sc(=O)c12	0	0	0	0	0	130	0	0	0
O=C(CN1CCN(CC(=O)Nc2cccc(F)c2)CC1)NCC1(N2CCOCC2)CCCCC1	0	-	-	0	0	-	-	-	-
CC(=O)c1c(C)[nH]c(C(=O)CSc2nnc(-c3ccco3)o2)c1C	0	0	0	0	0	152	0	0	0
COc1cccc(NC(=O)CN2CCc3ccccc3C2)c1	0	0	0	0	0	0	-	-	-
COc1ccccc1-c1c(C)oc2c(CN3CCN(C)CC3)c(O)ccc2c1=O	0	0	0	0	0	0	-	-	-
CCN(CC#CCC1(O)c2ccccc2-c2ccccc21)CCO	0	0	0	0	0	77[inhibitor]	0	0	0
O/N=C/c1ccc(-c2ccccc2OC(F)(F)F)o1	0	0	0	0	0	0	-	-	-
O=C(COC(=O)Cc1ccc(Cl)cc1Cl)Nc1ccccc1OC(F)F	0	0	0	0	0	0	-	-	-
SMILES	PREPL inh	MEKK2mut PB1 HTS	MEKK2wt PB1 HTS	ATG4B inhibitor	UBC13 inh	MEKK3 PB1 HTS	MEKK2wt confirm	MEKK2mut-MEK5	MEKK3 confirm
CCOc1ccc2[nH]c3c(c2c1)CNCC3	0	0	158	0	0	0	0	0	0
Cc1ccc(SCc2nc3ccccc3[nH]2)cc1	0	0	2.0[inhibitor]	0	0	2.0[inhibitor]	0	0	0
O=c1oc(-c2cccs2)nc2sc3c(c12)CCCC3	0	0	0	0	0	0	-	-	-
CC1CC1C(=O)OCC(=O)Nc1ccc(N=Nc2ccccc2)cc1 (stereo unspecified)	0	0	0	0	0	136	0	0	0
COc1cccc(NC(=O)c2ccco2)c1	0	0	1.0[inhibitor]	0	0	1.0[inhibitor]	0	0	0
CC(=O)N1N=C(c2ccccc2)CC1c1cn(C)c2ccccc12 (stereo unspecified)	0	0	0	0	0	157.0	0	0	0
CCOC(=O)c1cc(CC)sc1NC(=O)c1cc(OC)c(OC)c(OC)c1	0	0	141.0	0	0	0	0	0	0
O=C(/C=C/c1ccccc1)NC(=S)Nc1ccccc1	0	0	0	0	0	122	0	0	0
CCCCNC(=O)CCCCCNS(=O)(=O)c1ccc(Br)cc1	0	0	0	0	0	0	-	-	-
COCc1cc(C)nc(SCc2ccc([N+](=O)[O-])cc2)c1C#N	0	0	0	0	0	0	-	-	-
c1ccc(N2CC3CCc4ccccc4C3=N2)cc1 (stereo unspecified)	0	0	0	0	0	0	-	-	-
CC(C)(c1ccccc1)c1ccc(OCCCNCCO)cc1	0	0	145	0	0	0	0	0	0
c1ccc(-n2nnnc2Oc2cccc3cccnc23)cc1	0	0	-8.0[inhibitor]	0	0	0.0[inhibitor]	0	0	0
CSCCC(NC(=O)c1ccco1)C(=O)N1CCCC(C(F)(F)F)C1 (stereo unspecified)	0	-	-	0	0	-	-	-	-
CN(C#N)c1nc(Cl)nc(Nc2cccc(Cl)c2)n1	0	0	0	0	0	144	0	0	0
COc1cccc(NC(=O)Cn2c3ccccc3c3nc4n(c(=O)c32)CCCS4)c1	0	0	0	0	0	0	-	-	-
